About 21,000 targets were measured; listed, in parts, are those with the largest changes and a random draw of the rest.

Sequence of UniProt O43707 (O43707 whole entry, looked up): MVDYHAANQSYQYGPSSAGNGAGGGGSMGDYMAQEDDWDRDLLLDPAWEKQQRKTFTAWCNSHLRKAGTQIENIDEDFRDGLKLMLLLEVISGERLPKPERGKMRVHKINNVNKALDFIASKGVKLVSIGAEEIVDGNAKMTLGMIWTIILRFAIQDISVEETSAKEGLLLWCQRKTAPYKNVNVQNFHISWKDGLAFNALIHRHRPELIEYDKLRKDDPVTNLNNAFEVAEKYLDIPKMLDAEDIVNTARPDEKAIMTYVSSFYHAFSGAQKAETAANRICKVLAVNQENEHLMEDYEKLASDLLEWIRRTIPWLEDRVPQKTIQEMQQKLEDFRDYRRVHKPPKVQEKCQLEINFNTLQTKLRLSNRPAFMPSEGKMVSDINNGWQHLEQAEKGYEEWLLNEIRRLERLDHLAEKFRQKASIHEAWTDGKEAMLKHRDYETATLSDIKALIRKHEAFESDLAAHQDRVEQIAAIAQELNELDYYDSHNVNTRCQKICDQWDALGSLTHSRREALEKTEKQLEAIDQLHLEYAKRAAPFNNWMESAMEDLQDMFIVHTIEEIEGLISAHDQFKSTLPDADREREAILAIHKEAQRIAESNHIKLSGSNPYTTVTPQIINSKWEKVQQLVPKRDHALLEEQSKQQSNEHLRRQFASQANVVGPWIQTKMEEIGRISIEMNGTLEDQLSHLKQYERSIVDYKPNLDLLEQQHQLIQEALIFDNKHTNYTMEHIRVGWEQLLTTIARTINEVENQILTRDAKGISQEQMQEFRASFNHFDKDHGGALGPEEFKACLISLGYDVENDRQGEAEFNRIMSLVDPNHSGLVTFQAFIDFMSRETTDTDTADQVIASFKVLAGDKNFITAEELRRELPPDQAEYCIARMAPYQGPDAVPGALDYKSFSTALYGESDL
Sequence of UniProt P35612 (P35612 whole entry, looked up): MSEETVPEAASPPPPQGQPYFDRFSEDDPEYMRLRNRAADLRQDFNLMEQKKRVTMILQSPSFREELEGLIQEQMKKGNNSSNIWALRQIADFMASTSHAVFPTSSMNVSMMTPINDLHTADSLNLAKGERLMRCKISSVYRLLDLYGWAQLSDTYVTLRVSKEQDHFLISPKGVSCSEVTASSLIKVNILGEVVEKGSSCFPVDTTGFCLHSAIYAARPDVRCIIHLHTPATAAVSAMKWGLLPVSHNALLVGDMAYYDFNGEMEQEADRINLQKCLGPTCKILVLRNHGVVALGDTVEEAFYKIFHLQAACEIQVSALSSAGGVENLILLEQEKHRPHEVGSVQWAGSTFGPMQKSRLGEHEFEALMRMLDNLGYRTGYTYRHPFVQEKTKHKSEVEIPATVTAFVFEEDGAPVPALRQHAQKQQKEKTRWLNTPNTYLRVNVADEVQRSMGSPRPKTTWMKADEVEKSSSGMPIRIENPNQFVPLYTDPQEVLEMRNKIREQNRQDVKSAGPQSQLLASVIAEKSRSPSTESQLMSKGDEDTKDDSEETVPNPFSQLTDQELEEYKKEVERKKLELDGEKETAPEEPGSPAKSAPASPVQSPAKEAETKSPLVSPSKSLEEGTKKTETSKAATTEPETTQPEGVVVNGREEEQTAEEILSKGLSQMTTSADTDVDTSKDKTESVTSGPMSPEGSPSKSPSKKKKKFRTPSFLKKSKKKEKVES
Sequence of UniProt Q6UXN9 (Q6UXN9 whole entry, looked up): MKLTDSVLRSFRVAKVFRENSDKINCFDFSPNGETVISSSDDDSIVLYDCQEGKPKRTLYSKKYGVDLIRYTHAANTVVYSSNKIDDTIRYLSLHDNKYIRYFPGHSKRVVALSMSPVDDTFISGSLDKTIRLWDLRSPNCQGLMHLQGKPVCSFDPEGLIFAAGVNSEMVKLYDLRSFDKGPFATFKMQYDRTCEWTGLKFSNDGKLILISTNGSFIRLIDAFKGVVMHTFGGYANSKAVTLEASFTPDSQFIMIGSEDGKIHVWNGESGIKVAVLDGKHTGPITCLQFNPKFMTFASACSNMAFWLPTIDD
Sequence of UniProt P16219 (P16219 whole entry, looked up): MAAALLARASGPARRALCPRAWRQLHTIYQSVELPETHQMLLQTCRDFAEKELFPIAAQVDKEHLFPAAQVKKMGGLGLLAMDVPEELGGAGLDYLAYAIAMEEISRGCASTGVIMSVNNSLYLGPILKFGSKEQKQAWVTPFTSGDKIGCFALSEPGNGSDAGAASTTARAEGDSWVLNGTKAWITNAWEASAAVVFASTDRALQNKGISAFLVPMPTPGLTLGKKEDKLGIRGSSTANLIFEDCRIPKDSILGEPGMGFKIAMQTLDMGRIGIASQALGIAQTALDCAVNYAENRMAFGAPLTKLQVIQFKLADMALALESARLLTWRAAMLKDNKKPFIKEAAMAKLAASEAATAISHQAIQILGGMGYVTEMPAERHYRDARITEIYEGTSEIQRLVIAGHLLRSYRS
Sequence of UniProt Q9UNX4 (Q9UNX4 whole entry, looked up): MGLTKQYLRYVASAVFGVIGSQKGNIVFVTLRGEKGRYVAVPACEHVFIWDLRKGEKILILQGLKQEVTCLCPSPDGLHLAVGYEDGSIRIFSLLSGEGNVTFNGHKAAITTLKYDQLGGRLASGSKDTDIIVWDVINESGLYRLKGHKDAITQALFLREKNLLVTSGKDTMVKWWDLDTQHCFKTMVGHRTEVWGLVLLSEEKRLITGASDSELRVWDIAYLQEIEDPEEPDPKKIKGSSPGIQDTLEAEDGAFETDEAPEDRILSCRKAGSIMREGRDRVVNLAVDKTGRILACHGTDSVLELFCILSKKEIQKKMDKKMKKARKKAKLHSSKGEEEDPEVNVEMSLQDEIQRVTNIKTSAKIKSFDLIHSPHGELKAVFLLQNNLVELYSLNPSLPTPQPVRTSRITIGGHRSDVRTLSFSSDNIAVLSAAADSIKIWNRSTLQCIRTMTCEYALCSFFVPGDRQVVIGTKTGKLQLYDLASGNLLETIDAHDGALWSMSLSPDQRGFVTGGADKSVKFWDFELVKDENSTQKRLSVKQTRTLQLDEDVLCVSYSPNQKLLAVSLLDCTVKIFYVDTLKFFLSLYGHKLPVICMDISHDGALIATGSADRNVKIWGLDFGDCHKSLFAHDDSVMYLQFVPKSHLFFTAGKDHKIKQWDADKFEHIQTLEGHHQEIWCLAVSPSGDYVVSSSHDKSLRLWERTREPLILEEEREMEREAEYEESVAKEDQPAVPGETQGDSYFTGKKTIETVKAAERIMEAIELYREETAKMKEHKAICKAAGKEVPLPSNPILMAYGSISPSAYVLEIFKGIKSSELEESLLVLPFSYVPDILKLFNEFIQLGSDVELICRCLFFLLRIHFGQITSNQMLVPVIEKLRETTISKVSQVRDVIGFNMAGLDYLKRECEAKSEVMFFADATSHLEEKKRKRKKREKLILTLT
Sequence of UniProt O94967 (O94967 whole entry, looked up): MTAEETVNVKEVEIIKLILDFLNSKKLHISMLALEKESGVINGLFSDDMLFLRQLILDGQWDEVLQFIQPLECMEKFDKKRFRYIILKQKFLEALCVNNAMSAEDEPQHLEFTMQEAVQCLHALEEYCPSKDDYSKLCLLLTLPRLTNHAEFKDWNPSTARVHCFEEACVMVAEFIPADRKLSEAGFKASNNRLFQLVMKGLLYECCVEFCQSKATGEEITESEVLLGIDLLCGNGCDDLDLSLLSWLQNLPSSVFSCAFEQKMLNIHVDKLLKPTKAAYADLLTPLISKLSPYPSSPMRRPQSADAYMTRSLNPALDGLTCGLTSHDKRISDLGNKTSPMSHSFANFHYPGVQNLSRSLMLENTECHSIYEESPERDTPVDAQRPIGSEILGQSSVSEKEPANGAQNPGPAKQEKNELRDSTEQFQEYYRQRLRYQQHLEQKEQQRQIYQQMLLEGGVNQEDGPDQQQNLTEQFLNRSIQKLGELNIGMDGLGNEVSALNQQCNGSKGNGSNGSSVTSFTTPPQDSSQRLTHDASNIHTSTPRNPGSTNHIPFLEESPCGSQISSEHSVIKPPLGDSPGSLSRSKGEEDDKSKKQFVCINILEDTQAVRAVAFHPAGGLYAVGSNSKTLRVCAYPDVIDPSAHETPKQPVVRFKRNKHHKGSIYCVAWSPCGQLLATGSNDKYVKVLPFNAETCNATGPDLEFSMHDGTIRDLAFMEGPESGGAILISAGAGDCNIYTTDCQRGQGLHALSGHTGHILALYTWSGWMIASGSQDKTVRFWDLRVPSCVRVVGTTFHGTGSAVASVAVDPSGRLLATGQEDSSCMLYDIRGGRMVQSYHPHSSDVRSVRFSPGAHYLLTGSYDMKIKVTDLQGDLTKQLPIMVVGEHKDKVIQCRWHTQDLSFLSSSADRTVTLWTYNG
Sequence of UniProt P55263 (P55263 whole entry, looked up): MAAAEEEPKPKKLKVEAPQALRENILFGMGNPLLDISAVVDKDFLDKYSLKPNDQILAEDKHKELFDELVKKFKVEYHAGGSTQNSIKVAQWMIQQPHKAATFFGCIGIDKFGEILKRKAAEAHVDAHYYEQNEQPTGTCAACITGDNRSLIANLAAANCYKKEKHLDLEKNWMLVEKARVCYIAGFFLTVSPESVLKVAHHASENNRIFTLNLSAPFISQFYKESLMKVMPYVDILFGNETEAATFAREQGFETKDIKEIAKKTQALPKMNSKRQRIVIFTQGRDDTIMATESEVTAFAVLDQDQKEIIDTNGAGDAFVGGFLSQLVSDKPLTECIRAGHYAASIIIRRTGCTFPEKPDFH
Sequence of UniProt P61981 (P61981 whole entry, looked up): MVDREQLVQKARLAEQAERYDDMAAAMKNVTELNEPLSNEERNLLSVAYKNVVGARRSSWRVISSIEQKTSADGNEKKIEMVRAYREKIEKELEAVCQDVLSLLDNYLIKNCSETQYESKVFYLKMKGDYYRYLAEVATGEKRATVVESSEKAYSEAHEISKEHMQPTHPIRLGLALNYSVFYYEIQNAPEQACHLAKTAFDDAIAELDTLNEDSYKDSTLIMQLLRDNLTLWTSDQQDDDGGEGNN

Compound in one test: CC1Cc2ccccc2N1C(=O)C1CCCN(C1)C(=O)CCl (mixture of isomers) [TRIM25 ligand 11 (diastereomer mixture)]
Nature of the test: probe-labelled cysteine peptide fold change vs DMSO (competition) (log2 fold change); higher = less target engagement (more negative = stronger competition). As to conditions: 10 µM; THP-1; incubation time: 4 h.
“ACADVL_P49748_237_TSAVPSPCGK (UniProt P49748)”: the “probe-labelled cysteine peptide fold change” value was -0.126.
Take “ADK_P55263_160_SLIANLAAANCYKK (UniProt P55263)”: the “probe-labelled cysteine peptide fold change” value was -0.669.
Take “ACADS_P16219_109_GCASTGVIMSVNNSLYLGPILK (UniProt P16219)”: the “probe-labelled cysteine peptide fold change” value was 0.201.
In the case of “AARS_P49588_184+187_DNFWEMGDTGPCGPCSEIHYDR (UniProt P49588)”, the “probe-labelled cysteine peptide fold change” value was 0.105.
In the case of “ADD2_P35612_224_CIIHLHTPATAAVSAMK (UniProt P35612)”, the “probe-labelled cysteine peptide fold change” value is -0.0204.
In the case of “A6NIZ1_A6NIZ1_118_VKDTDDVPMILVGNKCDLEDER<|>RAP1B_P61224_118_VKDTDDVPMILVGNKCDLEDER (UniProt P61224+A6NIZ1)”, the “probe-labelled cysteine peptide fold change” value was -0.583.
Consider “ACTL6A_O96019_152_LTELMFEHYNIPAFFLCK (UniProt O96019)”, for which the “probe-labelled cysteine peptide fold change” value was -0.0461.
With “ACTN4_O43707_879_RELPPDQAEYCIAR (UniProt O43707)”, the “probe-labelled cysteine peptide fold change” value is 0.0491.
For the target “AGGF1_Q8N302_494_CDPYVLEHGDEVK (UniProt Q8N302)”, the “probe-labelled cysteine peptide fold change” value worked out at 0.0808.
With “ADAM15_Q13444_409_ALLDGMGSCLFER (UniProt Q13444)”, the “probe-labelled cysteine peptide fold change” value is -0.145.
As for “AAAS_Q9NRG9_335_CQTGCWSPDGSR (UniProt Q9NRG9)”, the “probe-labelled cysteine peptide fold change” value is 0.605.

Staying with this test, now noted: 50 µM; THP-1; incubation time: 4 h.
Consider “ACADVL_P49748_237_TSAVPSPCGK (UniProt P49748)”, for which the “probe-labelled cysteine peptide fold change” value is -0.057.
As to “ADK_P55263_160_SLIANLAAANCYKK (UniProt P55263)”, the “probe-labelled cysteine peptide fold change” value is -0.408.
In the case of “ACADS_P16219_109_GCASTGVIMSVNNSLYLGPILK (UniProt P16219)”, the “probe-labelled cysteine peptide fold change” value stood at 0.216.
Regarding “AARS_P49588_184+187_DNFWEMGDTGPCGPCSEIHYDR (UniProt P49588)”, the “probe-labelled cysteine peptide fold change” value was -0.0756.
Still for that read-out and setting: with “ADD2_P35612_224_CIIHLHTPATAAVSAMK (UniProt P35612)” the figure was -0.168; with “A6NIZ1_A6NIZ1_118_VKDTDDVPMILVGNKCDLEDER<|>RAP1B_P61224_118_VKDTDDVPMILVGNKCDLEDER (UniProt P61224+A6NIZ1)”, -0.426; with “ACTL6A_O96019_152_LTELMFEHYNIPAFFLCK (UniProt O96019)”, 0.0154.
The same measure, in the same setting: the figure for “ACTN4_O43707_879_RELPPDQAEYCIAR (UniProt O43707)” is 0.0892.
On to “AGGF1_Q8N302_494_CDPYVLEHGDEVK (UniProt Q8N302)”, for which the “probe-labelled cysteine peptide fold change” value came to 0.0697.
For “ADAM15_Q13444_409_ALLDGMGSCLFER (UniProt Q13444)”, the “probe-labelled cysteine peptide fold change” value is 0.146.
The same measure, in the same setting: with “AAAS_Q9NRG9_335_CQTGCWSPDGSR (UniProt Q9NRG9)” the figure was -0.129.

Compound in a further test: Cc1cc(ccc1-c1ccccc1)C(=O)N1CCCN(CC1)C(=O)CCl [compound 10]
The test is described as above. As to conditions: 10 µM; THP-1; incubation time: 4 h.
Consider “ZNF598_Q86UK7_867_VCPTCQQVLAHGDASSHQALHAAR (UniProt Q86UK7)”, for which the “probe-labelled cysteine peptide fold change” value is 0.228.
On to “ZMYM2_Q9UBW7_608_LYNFCNSSCVAK (UniProt Q9UBW7)”, for which the “probe-labelled cysteine peptide fold change” value is -0.186.
Regarding “ZC3H11A_O75152_588_SVLTPLRGDVASCNTQVAEK (UniProt O75152)”, the “probe-labelled cysteine peptide fold change” value is -0.0147.
Turning to “WDR47_O94967_672_GSIYCVAWSPCGQLLATGSNDK (UniProt O94967)”, the “probe-labelled cysteine peptide fold change” value was -0.439.
“ZMYND11_Q15326_126_CLSDEFR (UniProt Q15326)”: the “probe-labelled cysteine peptide fold change” value was -0.00978.
The same measure, in the same setting: the figure for “ZZEF1_O43149_728_DTEESVCGATLLLR (UniProt O43149)” is -0.0306; for “ZNF562_Q6V9R5_17_EPICPFEEK<|>ZNF561_Q8N587_17_EPICPFEEK (UniProt Q8N587+Q6V9R5)” it is -0.186; for “ZMYM2_Q9UBW7_612_LYNFCNSSCVAK (UniProt Q9UBW7)” it is -0.192.
For the target “ZNF592_Q92610_592_IHVPASGYCCLECGDAFALEK (UniProt Q92610)”, the “probe-labelled cysteine peptide fold change” value is -0.0351.
As to “WDR6_Q9NNW5_830_LACHVMHLSSHR (UniProt Q9NNW5)”, the “probe-labelled cysteine peptide fold change” value came out at 0.144.
Turning to “WDR3_Q9UNX4_183_WWDLDTQHCFK (UniProt Q9UNX4)”, the “probe-labelled cysteine peptide fold change” value was 0.0656.
For “ZC3HAV1_Q7Z2W4_513_VDDHDSEEICLDHLCK (UniProt Q7Z2W4)”, the “probe-labelled cysteine peptide fold change” value is 0.0207.
For the target “WRN_Q14191_1367_HGPDSGLQPSCDVNK (UniProt Q14191)”, the “probe-labelled cysteine peptide fold change” value was -0.126.
On to “ZFAND2B_Q8WV99_134_HRHPLDHDCSGEGHPTSR (UniProt Q8WV99)”, for which the “probe-labelled cysteine peptide fold change” value was -0.148.
Same read-out and setting: with “XPO4_Q9C0E2_492_IAAEHCIPLLTSLLEER (UniProt Q9C0E2)” the figure was 0.012.
On the same count and under the same terms, the figure for “ZYX_Q15942_467_AYHPHCFTCVVCAR (UniProt Q15942)” is 0.229; for “XPO4_Q9C0E2_723_ANLVIQCENWWNLAK (UniProt Q9C0E2)” it is 0.102; for “WDR44_Q5JSH3_701_LITAANFCQNGK (UniProt Q5JSH3)” it is -0.0485.
As to “WDR82_Q6UXN9_195_TCEWTGLK (UniProt Q6UXN9)”, the “probe-labelled cysteine peptide fold change” value was -0.0459.
On to “YWHAG_P61981_194_LGLALNYSVFYYEIQNAPEQACHLAK (UniProt P61981)”, for which the “probe-labelled cysteine peptide fold change” value came to 0.0292.

The same test, now with this note: 50 µM; THP-1; incubation time: 4 h.
Regarding “ZNF598_Q86UK7_867_VCPTCQQVLAHGDASSHQALHAAR (UniProt Q86UK7)”, the “probe-labelled cysteine peptide fold change” value was found to be 0.187.
Same read-out and setting: with “ZMYM2_Q9UBW7_608_LYNFCNSSCVAK (UniProt Q9UBW7)” the figure was -1.35; with “ZC3H11A_O75152_588_SVLTPLRGDVASCNTQVAEK (UniProt O75152)”, 0.00571; with “WDR47_O94967_672_GSIYCVAWSPCGQLLATGSNDK (UniProt O94967)”, -1.25.
Regarding “ZMYND11_Q15326_126_CLSDEFR (UniProt Q15326)”, the “probe-labelled cysteine peptide fold change” value was 0.0128.
On the same count and under the same terms, with “ZZEF1_O43149_728_DTEESVCGATLLLR (UniProt O43149)” the figure was -0.17; with “ZNF562_Q6V9R5_17_EPICPFEEK<|>ZNF561_Q8N587_17_EPICPFEEK (UniProt Q8N587+Q6V9R5)”, -1.08; with “ZMYM2_Q9UBW7_612_LYNFCNSSCVAK (UniProt Q9UBW7)”, -1.33.
Consider “ZNF592_Q92610_592_IHVPASGYCCLECGDAFALEK (UniProt Q92610)”, for which the “probe-labelled cysteine peptide fold change” value was -0.192.
Turning to “WDR6_Q9NNW5_830_LACHVMHLSSHR (UniProt Q9NNW5)”, the “probe-labelled cysteine peptide fold change” value was determined as 0.0864.
For “WDR3_Q9UNX4_183_WWDLDTQHCFK (UniProt Q9UNX4)”, the “probe-labelled cysteine peptide fold change” value stood at 0.271.
Take “ZC3HAV1_Q7Z2W4_513_VDDHDSEEICLDHLCK (UniProt Q7Z2W4)”: the “probe-labelled cysteine peptide fold change” value was -0.396.
In the case of “WRN_Q14191_1367_HGPDSGLQPSCDVNK (UniProt Q14191)”, the “probe-labelled cysteine peptide fold change” value was -0.11.
Still for that read-out and setting: the figure for “ZFAND2B_Q8WV99_134_HRHPLDHDCSGEGHPTSR (UniProt Q8WV99)” is 0.178; for “XPO4_Q9C0E2_492_IAAEHCIPLLTSLLEER (UniProt Q9C0E2)” it is 0.2; for “ZYX_Q15942_467_AYHPHCFTCVVCAR (UniProt Q15942)” it is 0.194.
On to “XPO4_Q9C0E2_723_ANLVIQCENWWNLAK (UniProt Q9C0E2)”, for which the “probe-labelled cysteine peptide fold change” value was -0.0501.
“WDR44_Q5JSH3_701_LITAANFCQNGK (UniProt Q5JSH3)”: the “probe-labelled cysteine peptide fold change” value was found to be 0.165.
The same measure, in the same setting: the figure for “WDR82_Q6UXN9_195_TCEWTGLK (UniProt Q6UXN9)” is 0.418; for “YWHAG_P61981_194_LGLALNYSVFYYEIQNAPEQACHLAK (UniProt P61981)” it is 0.41.

These data come from the supplement of paper PMC12067093, “Discovery and optimisation of a covalent ligand for TRIM25 and its application to targeted protein ubiquitination” (Chemical Science, 2025).
